# Measurements published in PubChem BioAssay (Tox21).
# Inconclusive results are not listed. Entries that show only a call come without a potency. Unmarked numbers belong to inactive results. Active and inactive are the calls of the source. Unless noted, calls come from the whole dose curve; as a rule, active = well fitted curve in the direction sought with a large enough effect in the repeat runs; inconclusive = weak or mixed curves; inactive = no such curve, though single readings can be large; an effect the other way counts as inactive or inconclusive.
# Experiments:
# [1] = qHTS assay to identify small molecule antagonists of the thyroid receptor (TR) signaling pathway - cell viability counter screen (AID 743064); note: nearly all actives have a fitted effect of over 50% in size
# How it was run: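 Counter screen for cytotoxicity: compound plus T3 (1 nM final) on GH3.TRE-Luc cells, 23.5 h at 37 °C, then fluorescence viability readout with CellTiter-Fluor.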
# [2] = qHTS assay to identify small molecule antagonists of the thyroid receptor (TR) signaling pathway (AID 743065); note: nearly all actives have a fitted effect of over 55% in size; note: potency is the fitted concentration of half-maximal effect
# How it was run: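 GH3.TRE-Luc rat pituitary cells carrying two TR response elements driving luciferase were plated for 4 h, given compound plus 1 nM T3 (final), and incubated 23.5 h at 37 C. ONE-Glo luminescence measured reporter inhibition; CellTiter-Fluor fluorescence tracked cytotoxicity.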
# [3] = test system: thyroid hormone receptor (rat, GH3 cells); assay: qHTS assay to identify small molecule agonists of the thyroid receptor (TR) signaling pathway (AID 743066; calls by dose curve)
# [4] = target: Estrogen receptor (Homo sapiens) (UniProt P03372); assay: qHTS assay to identify small molecule antagonists of the estrogen receptor alpha (ER-alpha) signaling pathway (AID 743069; active = well fitted curve in the direction sought with a large enough effect in the signal ratio in the repeat runs, not every such curve was filed as active; the % refers to the signal ratio)
# Estrogen receptor (Homo sapiens), sequence (P03372 whole entry, looked up): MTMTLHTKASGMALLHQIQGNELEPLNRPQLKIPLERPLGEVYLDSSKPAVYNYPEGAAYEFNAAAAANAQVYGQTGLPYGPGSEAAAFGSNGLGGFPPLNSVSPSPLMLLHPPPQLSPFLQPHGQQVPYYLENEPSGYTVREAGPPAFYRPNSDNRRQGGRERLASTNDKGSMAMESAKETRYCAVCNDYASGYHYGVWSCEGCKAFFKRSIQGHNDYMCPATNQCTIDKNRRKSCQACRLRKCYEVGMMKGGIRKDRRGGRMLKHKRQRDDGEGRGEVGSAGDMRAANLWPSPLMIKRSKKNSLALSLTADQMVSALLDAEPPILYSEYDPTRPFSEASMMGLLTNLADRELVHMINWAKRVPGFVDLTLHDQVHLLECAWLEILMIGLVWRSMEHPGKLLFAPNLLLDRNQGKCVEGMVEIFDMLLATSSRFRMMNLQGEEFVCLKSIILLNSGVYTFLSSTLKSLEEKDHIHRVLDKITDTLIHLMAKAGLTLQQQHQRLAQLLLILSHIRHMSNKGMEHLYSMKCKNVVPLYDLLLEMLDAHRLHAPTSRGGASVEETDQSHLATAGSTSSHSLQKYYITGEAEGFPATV
# How it was run: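 HEK293 cells stably carrying an ER-alpha-UAS-bla beta-lactamase reporter were pre-cultured overnight in 2% charcoal-stripped FBS medium. Test compounds in DMSO were added together with 17beta-estradiol for 18 hr at 37C. Read-out was fluorescence after 2 hr with LiveBLAzer B/G FRET substrate at room temperature.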
# [5] = qHTS assay to identify small molecule antagonists of the estrogen receptor alpha (ER-alpha) signaling pathway - cell viability counter screen (AID 743074; calls by dose curve; note: nearly all actives have a fitted effect of over 45% in size)
# [6] = target: Estrogen receptor (Homo sapiens) (UniProt P03372); assay: qHTS assay to identify small molecule agonists of the estrogen receptor alpha (ER-alpha) signaling pathway (AID 743075; calls by dose curve)
# [7] = target: Estrogen receptor (Homo sapiens) (UniProt P03372); assay: qHTS assay to identify small molecule agonists of the estrogen receptor alpha (ER-alpha) signaling pathway using the BG1 cell line (AID 743079); settings: BG1Luc4E2 cells, ERE-luciferase agonist, 22 h; activation: at 70.3 µM (top of the series); note: nearly all actives have a fitted effect of over 20% in size; note: potency is the fitted concentration of half-maximal effect
# [8] = qHTS assay to identify small molecule antagonists of the estrogen receptor alpha (ER-alpha) signaling pathway using the BG1 cell line (AID 743080; calls by dose curve;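 note: BG1 cells stimulated with 17beta-estradiol alongside compound; nearly all actives have a fitted effect of over 25% in size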)
# How it was run: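 Quantitative HTS on the Tox21 10K library: BG1 cells with endogenous ER-alpha and ERE-luciferase reporter, 17beta-estradiol stimulation, 21.5 h compound exposure, luminescence endpoint with parallel fluorescence cytotoxicity counter-read.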
# [9] = qHTS assay to identify small molecule antagonists of the estrogen receptor alpha (ER-alpha) signaling pathway using the BG1 cell line - cell viability counter screen (AID 743081);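 note: compound given together with 17beta-estradiol as the ER stimulus; nearly all actives have a fitted effect of over 45% in size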
# [10] = target: Aromatase (Homo sapiens) (UniProt P11511); assay: qHTS assay to identify aromatase inhibitors (AID 743083); note: nearly all actives have a fitted effect of over 55% in size
# Aromatase (Homo sapiens), sequence (P11511 whole entry, looked up): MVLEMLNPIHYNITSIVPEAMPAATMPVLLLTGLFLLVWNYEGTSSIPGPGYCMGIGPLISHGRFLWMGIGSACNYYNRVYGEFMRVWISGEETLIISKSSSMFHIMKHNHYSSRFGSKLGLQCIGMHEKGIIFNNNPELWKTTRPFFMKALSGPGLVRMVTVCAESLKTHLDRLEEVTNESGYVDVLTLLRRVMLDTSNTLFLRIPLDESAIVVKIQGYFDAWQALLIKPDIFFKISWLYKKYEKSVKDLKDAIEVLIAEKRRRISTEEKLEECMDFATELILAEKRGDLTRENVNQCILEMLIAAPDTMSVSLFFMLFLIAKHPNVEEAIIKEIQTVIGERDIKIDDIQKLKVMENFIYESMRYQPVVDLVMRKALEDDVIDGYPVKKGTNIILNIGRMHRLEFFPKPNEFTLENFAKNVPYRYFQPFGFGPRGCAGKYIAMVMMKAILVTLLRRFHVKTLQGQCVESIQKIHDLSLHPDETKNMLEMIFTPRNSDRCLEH
# [11] = qHTS assay to identify aromatase inhibitors - cell viability counter screen (AID 743084);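 note: cells stimulated with testosterone during compound exposure; nearly all actives have a fitted effect of over 55% in size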
# [12] = target: Aryl hydrocarbon receptor (Homo sapiens) (UniProt P35869); assay: qHTS assay to identify small molecule that activate the aryl hydrocarbon receptor (AhR) signaling pathway (AID 743085);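 note: HG2L7.5c1 human HepG2 liver cells with stably integrated DRE-driven firefly reporter; nearly all actives have a fitted effect of over 15% in size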
# Aryl hydrocarbon receptor (Homo sapiens), sequence (P35869 whole entry, looked up): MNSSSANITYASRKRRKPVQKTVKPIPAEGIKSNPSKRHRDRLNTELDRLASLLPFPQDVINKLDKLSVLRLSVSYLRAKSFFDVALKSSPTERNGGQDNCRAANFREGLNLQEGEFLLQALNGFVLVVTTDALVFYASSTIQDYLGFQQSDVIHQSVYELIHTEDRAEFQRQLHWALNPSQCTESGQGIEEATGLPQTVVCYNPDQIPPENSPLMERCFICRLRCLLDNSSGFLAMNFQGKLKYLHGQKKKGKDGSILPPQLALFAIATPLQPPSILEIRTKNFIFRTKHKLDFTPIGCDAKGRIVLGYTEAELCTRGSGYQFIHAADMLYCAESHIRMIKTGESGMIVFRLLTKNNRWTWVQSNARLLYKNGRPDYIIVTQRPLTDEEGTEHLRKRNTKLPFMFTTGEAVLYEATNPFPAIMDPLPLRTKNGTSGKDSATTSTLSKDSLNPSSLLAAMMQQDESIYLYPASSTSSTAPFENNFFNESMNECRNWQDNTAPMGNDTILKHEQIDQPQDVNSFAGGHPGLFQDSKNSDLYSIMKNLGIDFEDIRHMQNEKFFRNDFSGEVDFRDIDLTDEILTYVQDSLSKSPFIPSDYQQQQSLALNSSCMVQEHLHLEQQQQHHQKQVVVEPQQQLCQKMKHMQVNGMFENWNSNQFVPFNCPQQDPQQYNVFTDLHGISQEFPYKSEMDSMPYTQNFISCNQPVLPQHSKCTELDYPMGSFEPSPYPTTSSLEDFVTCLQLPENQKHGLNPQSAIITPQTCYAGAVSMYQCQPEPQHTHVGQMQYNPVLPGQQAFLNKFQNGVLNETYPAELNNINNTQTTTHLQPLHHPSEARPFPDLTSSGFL
# How it was run: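 Measured in HG2L7.5c1 cells: CellTiter-Fluor signal (30 min incubation, 37C) for viability, then luciferase luminescence (30 min, room temperature). Compound contact time was 24 h at 37C, following a 5 h pre-incubation.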
# [13] = qHTS assay to identify small molecule that activate the aryl hydrocarbon receptor (AhR) signaling pathway - cell viability counter screen (AID 743086);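 note: HepG2 liver cells carrying the AhR DRE luciferase reporter; nearly all actives have a fitted effect of over 45% in size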
# How it was run: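 HepG2-AhR-luc (HG2L7.5c1) cells, 4000/well, were preincubated 5 h at 37C, exposed to compound in qHTS format for 24 hr at 37C, then given CellTiter-Fluor for 30 min; viability was read as fluorescence in the reporter wells.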
# [14] = target: Peroxisome proliferator-activated receptor gamma (Homo sapiens) (UniProt P37231); assay: qHTS assay to identify small molecule agonists of the peroxisome proliferator-activated receptor gamma (PPARg) signaling pathway (AID 743094; active = well fitted activation curve with a large enough effect in the signal ratio in the repeat runs, not every such curve was filed as active; the % refers to the signal ratio)
# Peroxisome proliferator-activated receptor gamma (Homo sapiens), sequence (P37231 whole entry, looked up): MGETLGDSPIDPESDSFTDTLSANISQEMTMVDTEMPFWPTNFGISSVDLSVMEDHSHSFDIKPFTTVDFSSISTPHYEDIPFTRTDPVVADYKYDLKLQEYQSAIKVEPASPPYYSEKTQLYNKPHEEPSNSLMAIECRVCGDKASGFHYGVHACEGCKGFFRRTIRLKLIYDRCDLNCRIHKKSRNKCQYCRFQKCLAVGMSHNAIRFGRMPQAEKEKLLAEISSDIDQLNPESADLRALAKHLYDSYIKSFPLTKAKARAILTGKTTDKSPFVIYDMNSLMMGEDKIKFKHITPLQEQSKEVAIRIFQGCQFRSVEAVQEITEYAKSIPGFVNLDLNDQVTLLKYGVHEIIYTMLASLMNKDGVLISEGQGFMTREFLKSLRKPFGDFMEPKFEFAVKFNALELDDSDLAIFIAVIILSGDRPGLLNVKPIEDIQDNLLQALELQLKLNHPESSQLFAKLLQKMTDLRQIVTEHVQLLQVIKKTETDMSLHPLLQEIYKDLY
# How it was run: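 Stably transfected HEK293H cells (GeneBLAzer PPARg UAS-bla) were incubated with test substances for 17 h at 37C after a 5 h pre-incubation; beta-lactamase activity was then detected by FRET substrate fluorescence.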
# [15] = target: Peroxisome proliferator-activated receptor gamma (Homo sapiens) (UniProt P37231); assay: qHTS assay to identify small molecule antagonists of the peroxisome proliferator-activated receptor gamma (PPARg) signaling pathway (AID 743191; calls by dose curve; note: nearly all actives have a fitted effect of over 30% in size)
# How it was run: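 GeneBLAzer PPARg UAS-bla HEK293H cells carrying a UAS-driven beta-lactamase reporter were plated at 3000 cells/well, preincubated 5 h at 37C, then given compound for 17 h at 37C; LiveBLAzer B/G FRET substrate was read after 1 h at room temperature.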
# [16] = qHTS assay to identify small molecule antagonists of the peroxisome proliferator-activated receptor gamma (PPARg) signaling pathway - cell viability counter screen (AID 743194); note: nearly all actives have a fitted effect of over 55% in size
# How it was run: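 PPARg-UAS-bla HEK293H cells were plated, rested 5 h at 37 C, then treated with compounds plus rosiglitazone (50 nM final) for 17 h at 37 C; viability was then read by CellTiter-Glo luminescence after 30 min at room temperature.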
# [17] = qHTS assay for small molecule agonists of the antioxidant response element (ARE) signaling pathway (AID 743202; active = well fitted activation curve with a large enough effect in the signal ratio in the repeat runs, not every such curve was filed as active; the % refers to the signal ratio)
# How it was run: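 Read-out: LiveBLAzer B/G FRET substrate fluorescence after 2 h at room temperature, following 16 h compound treatment at 37 C of HepG2 cells carrying an ARE-driven beta-lactamase reporter.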
# [18] = qHTS assay for small molecule activators of the heat shock response signaling pathway - cell viability counter screen (AID 743209); note: nearly all actives have a fitted effect of over 50% in size
# How it was run: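 Quantitative HTS format, Tox21 10K library. HeLa cells carrying an HSE-driven beta-lactamase reporter were treated 5 h at 37 C, then assessed for viability by CellTiter-Glo luminescence.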
# [19] = qHTS assay for small molecule activators of the heat shock response signaling pathway (AID 743210; active = well fitted activation curve with a large enough effect in the signal ratio in the repeat runs, with a control signal flat, not every such curve was filed as active; the % refers to the signal ratio)
# How it was run: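 HSE-bla HeLa cells (beta-lactamase reporter under heat shock response elements) were exposed to compounds for 5 h at 37 C, then loaded with LiveBLAzer B/G FRET substrate for 2.5 h at room temperature before fluorescence reading.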
# [20] = qHTS assay for small molecule agonists of the antioxidant response element (ARE) signaling pathway - cell viability counter screen (AID 743203; calls by dose curve; note: nearly all actives have a fitted effect of over 55% in size)
# How it was run: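 Cells (ARE-bla HepG2, 2,000/well) receive DMSO-dissolved compounds after a 5 hrs rest. Plates incubate 16 hrs at 37C/5% CO2. CellTiter-Glo luminescence is then recorded after 30 min at room temperature.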
Structure (SMILES),Potency [1],Potency [2],outcome [3],Potency [4],Potency [5],Potency [6],Potency [7],Potency [8],Potency [9],Potency [10],Potency [11],Potency [12],Potency [13],Potency [14],Potency [15],Potency [16],Potency [17],Potency [18],Potency [19],Potency [20]
COCC(O)CO (centres undefined),inactive,inactive,inactive,inactive,inactive,inactive,inactive,inactive,inactive,inactive,inactive,inactive,inactive,inactive,inactive,inactive,inactive,inactive,inactive,–
CC(C)CCCC(=O)O,inactive,inactive,inactive,inactive,inactive,inactive,inactive,inactive,inactive,inactive,inactive,inactive,inactive,inactive,inactive,inactive,–,–,inactive,–
CCC1(C)CC(=O)NC1=O (centres undefined),inactive,inactive,inactive,inactive,inactive,inactive,inactive,inactive,inactive,inactive,inactive,inactive,inactive,inactive,inactive,inactive,inactive,inactive,inactive,inactive
OCC1CC=CCC1 (centres undefined),inactive,inactive,inactive,inactive,inactive,inactive,inactive,inactive,inactive,inactive,inactive,inactive,inactive,inactive,–,inactive,inactive,inactive,inactive,inactive
Nc1ccc(S(=O)(=O)O)c(N)c1,inactive,inactive,inactive,inactive,inactive,inactive,inactive,inactive,inactive,inactive,inactive,inactive,inactive,inactive,inactive,inactive,inactive,inactive,inactive,inactive
CC(=O)OCC(=O)[C@H]1CC[C@H]2[C@@H]3CCC4=CC(=O)CC[C@]4(C)[C@H]3CC[C@]12C,inactive,13.3 µM (active),inactive,inactive,inactive,inactive,4.22 µM (active),inactive,inactive,inactive,inactive,inactive,inactive,inactive,–,inactive,–,inactive,inactive,inactive
CNC(=O)N(c1ccccc1)c1ccccc1,inactive,inactive,inactive,inactive,inactive,inactive,inactive,inactive,inactive,inactive,inactive,inactive,inactive,inactive,–,inactive,–,inactive,inactive,inactive
O=[N+]([O-])c1cccc(S(=O)(=O)NCCNS(=O)(=O)c2cccc([N+](=O)[O-])c2)c1,inactive,inactive,inactive,inactive,inactive,inactive,inactive,inactive,inactive,inactive,inactive,inactive,inactive,inactive,inactive,–,–,inactive,inactive,inactive
CO[Si](C)(OC)OC,inactive,inactive,inactive,inactive,inactive,inactive,inactive,inactive,inactive,inactive,inactive,inactive,inactive,inactive,–,inactive,inactive,–,inactive,inactive
CN1C(=O)CC(C)(c2ccccc2)C1=O (centres undefined),inactive,inactive,inactive,inactive,inactive,inactive,inactive,inactive,inactive,inactive,inactive,inactive,inactive,inactive,inactive,inactive,inactive,inactive,–,inactive
CCCCCCCCCCCCCCCCBr,inactive,inactive,inactive,inactive,inactive,inactive,inactive,inactive,inactive,inactive,inactive,inactive,inactive,inactive,inactive,–,inactive,inactive,inactive,inactive
CCC(C(=O)OCCN(CC)CC)c1ccccc1 (centres undefined),inactive,inactive,inactive,inactive,inactive,inactive,inactive,inactive,inactive,inactive,inactive,inactive,inactive,inactive,inactive,inactive,inactive,–,inactive,inactive
CCOC(=N)CC(=O)OCC,inactive,inactive,inactive,inactive,inactive,inactive,inactive,inactive,inactive,inactive,inactive,inactive,inactive,inactive,inactive,inactive,inactive,inactive,inactive,inactive
